Measured values published in PubChem BioAssay (NCATS).
Records with an inconclusive call do not appear. Activity calls are given as the source filed them. Unless noted, calls follow the shape of the dose curve; as a rule, active = well fitted curve in the direction sought with a large enough effect; inconclusive = small, poorly fitted or top-dose-only effect, or another doubt; inactive = no such curve, though single readings can be large; an effect the other way counts as inactive or inconclusive.

Tests used:
[1] = P-glycoprotein substrates identified in KB-8-5-11 adenocarcinoma cell line, qHTS therapeutic library screen (AID 1346987); also: nearly all actives have a fitted effect of over 65% in size; also: potency is read from the fitted curve at half-maximal effect
Procedure, shortened: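 In this qHTS, P-gp-rich KB-8-5-11 cells received library compounds across a concentration range. Viability was quantified by luminescence after 72 h at 37 degree C.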

[2] = target: Cytochrome P450 2D6 (Homo sapiens) (UniProt P10635); assay: Cytochrome P450 family 2 subfamily D member 6 (CYP2D6) small molecule antagonists: luciferase biochemical (cell-free) qHTS assay (AID 1645840; active = well fitted curve in the direction sought with a large enough effect in the repeat runs; an effect the other way counts as inactive or inconclusive; also: nearly all actives have a fitted effect of over 55% in size; also: potency is read from the fitted curve at half-maximal effect; as to activity change, negative = inhibition: % is scaled to controls: 0 for no effect and ±100 for the full control effect)
Procedure, shortened: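 P450-Glo CYP2D6 system: proluciferin substrate converted by enzyme to luciferin, read by luminescence proportional to activity. Enzyme-substrate mix with compound 10 min at room temperature, then NADPH regeneration 1 h before detection reagent.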

[3] = target: Cytochrome P450 2C9 (Homo sapiens) (UniProt P11712); assay: Cytochrome P450 family 2 subfamily C member 9 (CYP2C9) small molecule antagonists: luciferase biochemical (cell-free) qHTS assay (AID 1645842; active = well fitted curve in the direction sought with a large enough effect in the repeat runs; an effect the other way counts as inactive or inconclusive; also: nearly all actives have a fitted effect of over 55% in size; also: potency is read from the fitted curve at half-maximal effect; as to activity change, negative = inhibition: % is scaled to controls: 0 for no effect and ±100 for the full control effect)
Procedure, shortened: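 P450-Glo CYP2C9 system: proluciferin substrate with enzyme in mix containing 0.4% BSA, 10 min at room temperature, then NADPH regeneration solution added and incubated 1 h at 37C. Detection reagent stopped reaction; luminescence read after 20 min as RLU.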

[4] = Primary qHTS for inhibitors of nuclear receptor binding SET domain protein 2 (NSD2) in an RCH-ACV wild type WT cells (2C) (AID 1645877); also: nearly all actives have a fitted effect of over 70% in size; also: potency is read from the fitted curve at half-maximal effect
[5] = system: HEK293; assay: Cytotoxic Profiling of Annotated Libraries Using Quantitative High-Throughput Screening (AID 1296008); conditions: Five cell lines viability, CellTiter-Glo ATP luminescence, 48-72 h; max response: stronger effect = lower value; also: nearly all actives have a fitted effect of over 60% in size; also: potency is read from the fitted curve at half-maximal effect; as to max response: % is scaled to controls: 0 for no effect and ±100 for the full control effect
Procedure, shortened: (§1)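 Compounds were pin-transferred onto cells and incubated 48 or 72 hr at 37 degree Celsius, 95% humidity. CellTiter-Glo was added, plates sat 10 min at room temperature, then ATP-coupled luminescence was imaged as the viability read-out.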

[6] = system: KB-3-1; assay: as above; conditions: Five cell lines viability, CellTiter-Glo ATP luminescence, 48-72 h; max response: stronger effect = lower value
Procedure, shortened: as §1

[7] = system: HeLa; assay: Primary qHTS to identify gynecologic anti-cancer compounds using libraries of approved drugs and bioactive compounds (AID 1345084); conditions: Gynecologic cancer cell panel viability, ATPlite luminescence, 48 h; series mostly up to 57.5 µM; also: nearly all actives have a fitted effect of over 55% in size; also: potency is read from the fitted curve at half-maximal effect
Procedure, shortened: (§2)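 48 h compound exposure at 37 C, 5% CO2; five-point qHTS. ATPlite luminescence readout of cell ATP.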

[8] = system: SKOV3; assay: as above; conditions: Gynecologic cancer cell panel viability, ATPlite luminescence, 48 h; series mostly up to 57.5 µM
Procedure, shortened: as §2

[9] = Primary qHTS for inhibitors of nuclear receptor binding SET domain protein 2 (NSD2) in an isogenic RCH-ACV NSD2 p.E1099K mutant (9B) (AID 1645876); also: nearly all actives have a fitted effect of over 70% in size; also: potency is read from the fitted curve at half-maximal effect
[10] = system: CAOV3; assay: Primary qHTS to identify gynecologic anti-cancer compounds using libraries of approved drugs and bioactive compounds (AID 1345084); conditions: Gynecologic cancer cell panel viability, ATPlite luminescence, 48 h; series mostly up to 57.5 µM; also: nearly all actives have a fitted effect of over 55% in size; also: potency is read from the fitted curve at half-maximal effect
Procedure, shortened: as §2

[11] = P-glycoprotein substrates identified in KB-3-1 adenocarcinoma cell line, qHTS therapeutic library screen (AID 1346986); also: nearly all actives have a fitted effect of over 60% in size
Procedure, shortened: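 Using luminescence to quantify ATP, parental and P-gp-overexpressing KB cells were compared after 72 h compound titration. KB-8-5-11 was also run with the P-gp inhibitor tariquidar.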

[12] = system: CRL-7250; assay: Cytotoxic Profiling of Annotated Libraries Using Quantitative High-Throughput Screening (AID 1296008); conditions: Five cell lines viability, CellTiter-Glo ATP luminescence, 48-72 h; max response: stronger effect = lower value; also: nearly all actives have a fitted effect of over 60% in size; also: potency is read from the fitted curve at half-maximal effect; as to max response: % is scaled to controls: 0 for no effect and ±100 for the full control effect
Procedure, shortened: as §1

[13] = system: HACAT; assay: qHTS assay to identify novel small-molecules to repurpose for Merkel cell carcinoma treatment (AID 1296009); conditions: MCC and control cell lines, CellTiter-Glo viability, 72 h; at 44.8 µM (top of the series) unless noted; also: nearly all actives have a fitted effect of over 60% in size
Procedure, shortened: (§3)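 Luminescence from CellTiter-Glo, read 10 min after addition at room temperature, reported viability following a 72 hr, 37 degree celsius treatment with NPC or MIPE compounds in titration; values normalized to plate controls.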

[14] = qHTS drug screen for cell cycle checkpoint inhibitors in PARPi-resistant BRCA-mutant ovarian cancer cell lines. (AID 1963452; calls by dose curve); conditions: PEO1/OlaR viability, CellTiter-Glo luminescence, 96 h, stronger effect = lower value
Procedure, shortened: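 PEO1, PEO4 and PEO1/OlaR ovarian cancer cells, 600 per well, exposed 96 h at 37C to a dilution series. Viability read by CellTiter-Glo luminescence, normalized to DMSO and empty wells; activity summarized as Z-AUC.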

[15] = system: NIH3T3; assay: qHTS assay to identify novel small-molecules to repurpose for Merkel cell carcinoma treatment (AID 1296009); conditions: MCC and control cell lines, CellTiter-Glo viability, 72 h; at 44.8 µM (top of the series) unless noted; also: nearly all actives have a fitted effect of over 60% in size
Procedure, shortened: as §3

[16] = system: CRL-7250; assay: as above; conditions: MCC and control cell lines, CellTiter-Glo viability, 72 h; series mostly up to 92 µM
Procedure, shortened: as §3

[17] = target: Catechol O-methyltransferase (Homo sapiens) (UniProt P21964); assay: Confirmatory Screen for Target Class Profiling of Small Molecule Inhibitors of Methyltransferases (AID 1745852); conditions: MTase-Glo luminescence, SAH detection, recombinant enzyme; measured here: COMT max response; stronger effect = lower value
[18] = target: Guanidinoacetate N-methyltransferase (Homo sapiens) (UniProt Q14353); assay: as above; conditions: activity change, negative = inhibition: at 57.3 µM (top of the series) unless noted
[19] = target: Nicotinamide N-methyltransferase (Homo sapiens) (UniProt P40261); assay: as above; conditions: MTase-Glo luminescence, SAH detection, recombinant enzyme; measured here: NNMT max response; stronger effect = lower value
[20] = target: Phenylethanolamine N-methyltransferase (Homo sapiens) (UniProt P11086); assay: as above; conditions: MTase-Glo luminescence, SAH detection, recombinant enzyme; measured here: PNMT max response; stronger effect = lower value
[21] = measured here: PEO1 parental Z-AUC

Chain of Cytochrome P450 2D6 (Homo sapiens) (P10635 whole entry, looked up): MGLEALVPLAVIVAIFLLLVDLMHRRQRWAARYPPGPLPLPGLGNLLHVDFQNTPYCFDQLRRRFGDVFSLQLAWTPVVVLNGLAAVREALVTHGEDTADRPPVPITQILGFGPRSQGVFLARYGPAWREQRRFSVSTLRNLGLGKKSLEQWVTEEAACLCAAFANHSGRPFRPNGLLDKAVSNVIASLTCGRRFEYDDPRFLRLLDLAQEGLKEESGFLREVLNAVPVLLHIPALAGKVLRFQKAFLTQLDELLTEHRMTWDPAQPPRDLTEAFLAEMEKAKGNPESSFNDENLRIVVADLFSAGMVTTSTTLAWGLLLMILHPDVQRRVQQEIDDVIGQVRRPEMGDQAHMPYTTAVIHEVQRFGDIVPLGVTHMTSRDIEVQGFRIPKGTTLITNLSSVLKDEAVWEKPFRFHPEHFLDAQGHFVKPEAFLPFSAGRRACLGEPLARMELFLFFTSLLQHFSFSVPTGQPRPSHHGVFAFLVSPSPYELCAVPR
Chain of Cytochrome P450 2C9 (Homo sapiens) (P11712 whole entry, looked up): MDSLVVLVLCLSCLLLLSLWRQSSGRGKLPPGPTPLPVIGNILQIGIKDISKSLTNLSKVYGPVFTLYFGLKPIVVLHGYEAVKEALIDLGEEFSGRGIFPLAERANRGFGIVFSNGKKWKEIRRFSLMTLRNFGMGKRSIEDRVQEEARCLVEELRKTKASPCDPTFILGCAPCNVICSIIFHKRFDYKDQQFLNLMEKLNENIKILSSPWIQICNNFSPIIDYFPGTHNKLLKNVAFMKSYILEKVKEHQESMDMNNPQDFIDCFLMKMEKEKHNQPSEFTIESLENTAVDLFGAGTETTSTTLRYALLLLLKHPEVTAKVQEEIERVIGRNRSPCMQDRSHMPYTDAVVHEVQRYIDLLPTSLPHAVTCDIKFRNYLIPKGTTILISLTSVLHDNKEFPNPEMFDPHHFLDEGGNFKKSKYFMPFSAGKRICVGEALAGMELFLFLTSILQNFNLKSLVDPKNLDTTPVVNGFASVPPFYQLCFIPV
Chain of Nicotinamide N-methyltransferase (Homo sapiens) (P40261 whole entry, looked up): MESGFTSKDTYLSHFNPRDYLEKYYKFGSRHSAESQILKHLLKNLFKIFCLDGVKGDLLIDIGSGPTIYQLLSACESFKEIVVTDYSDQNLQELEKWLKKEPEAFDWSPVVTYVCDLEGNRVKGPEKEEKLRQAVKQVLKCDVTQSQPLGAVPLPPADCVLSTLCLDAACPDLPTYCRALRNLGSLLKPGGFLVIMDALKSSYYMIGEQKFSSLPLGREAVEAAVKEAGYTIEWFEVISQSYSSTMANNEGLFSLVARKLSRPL
Chain of Phenylethanolamine N-methyltransferase (Homo sapiens) (P11086 whole entry, looked up): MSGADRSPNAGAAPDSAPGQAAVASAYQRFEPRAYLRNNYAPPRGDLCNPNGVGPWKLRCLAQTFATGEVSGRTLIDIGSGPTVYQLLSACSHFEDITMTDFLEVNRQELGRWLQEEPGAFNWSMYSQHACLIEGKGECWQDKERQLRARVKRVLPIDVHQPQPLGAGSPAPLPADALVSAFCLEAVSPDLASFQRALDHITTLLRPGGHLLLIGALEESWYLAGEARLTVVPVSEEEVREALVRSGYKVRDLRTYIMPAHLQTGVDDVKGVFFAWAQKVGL
Chain of Catechol O-methyltransferase (Homo sapiens) (P21964 whole entry, looked up): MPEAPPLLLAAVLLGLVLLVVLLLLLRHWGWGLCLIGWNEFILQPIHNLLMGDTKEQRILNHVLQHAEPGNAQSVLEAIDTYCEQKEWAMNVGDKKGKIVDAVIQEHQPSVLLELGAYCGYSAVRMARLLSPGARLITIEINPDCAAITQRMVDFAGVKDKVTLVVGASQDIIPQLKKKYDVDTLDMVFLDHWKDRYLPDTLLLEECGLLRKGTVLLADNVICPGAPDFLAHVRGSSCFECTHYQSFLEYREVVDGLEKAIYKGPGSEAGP

Compound: COc1cccc(NCC(F)Cn2c3ccc(Br)cc3c3cc(Br)ccc32)c1 (configuration not stated)
- Potency [1]: 14.6 µM (active)
- Potency [2]: inactive
- Potency [3]: 7.56 µM (active)
- Potency [4]: 20.5 µM (active)
- Potency [5]: 13 µM (active)
- Potency [6]: 18.4 µM (active)
- Potency [7]: inactive
- Potency [8]: 14.1 µM (active)

Compound: C[C@@H]1O[C@@H](O[C@H]2CC[C@@]3(C)C(CC[C@@H]4C3CC[C@]3(C)[C@@H](C5=CC(=O)OC5)CC[C@]43O)C2)[C@H](O)[C@H](O)[C@H]1O (some centres not stated)
- Potency [1]: 0.709 µM (active)
- Potency [9]: 0.2 µM (active)
- Potency [4]: 0.632 µM (active)
- Potency [5]: 0.632 µM (active)
- Potency [6]: 0.796 µM (active)
- Potency [10]: 3.98 µM (active)
- Potency [7]: 2 µM (active)
- Potency [8]: 2 µM (active)

Compound: CCC1CC2CN3CCc4c([nH]c5ccccc45)C(C(=O)OC)(C2)C13 (configuration not stated)
- Potency [11]: inactive
- Potency [1]: inactive
- Potency [9]: inactive
- Potency [4]: inactive
- max response [12]: 3.09% (inactive)
- Potency [10]: inactive

Compound: C=C(CO)[C@@]12O[C@@H]1[C@@]1(C)C(=CC2=O)CC[C@@H](O)[C@@H]1C
- Potency [1]: 13 µM (active)
- Potency [9]: 12.9 µM (active)
- Potency [4]: 12.9 µM (active)
- Potency [5]: 23.1 µM (active)
- outcome [13]: inactive
- Potency [7]: inactive

Compound: CO/C1=C\C(C)=C\[C@@H](C)[C@@H](O)[C@@H](C)C/C(C)=C/C=C/[C@H](OC)[C@@H]([C@@H](C)[C@@H](O)[C@H](C)[C@@]2(O)C[C@@H](O)[C@H](C)[C@@H](C(C)C)O2)OC1=O
- Potency [1]: 0.109 µM (active)
- Potency [9]: 0.0483 µM (active)
- Potency [4]: 0.0305 µM (active)
- Potency [12]: 0.0862 µM (active)
- Potency [6]: 0.0611 µM (active)
- Potency [10]: 0.126 µM (active)
- Potency [7]: 0.126 µM (active)

Compound: Cc1ncc(OC[C@@]2(c3cccc(F)c3)C[C@H]2C(=O)Nc2ccc(F)cn2)c(C)n1
- Potency [9]: inactive
- Z-AUC [14]: -0.208 (inactive)
- Z-AUC [14, 21]: -0.55
- Z-AUC ([14]; measured here: PEO4 Z-AUC): 0.108
- max response [5]: 4.45% (inactive)
- outcome [13]: inactive
- outcome [15]: inactive

Compound: C[C@@H](CN1CCC2(CC1)C(=O)NCN2c1cccc(F)c1)NC(=O)c1ccc(Br)cc1
- Potency [2]: 4.77 µM (active)
- Potency [3]: 9.52 µM (active)
- Potency [9]: 11.5 µM (active)
- outcome [12]: inactive
- Potency [16]: inactive
- Potency [10]: inactive
- Potency [7]: inactive

Compound: C[C@H](Nc1ncnc2nc[nH]c12)c1nc2ccc(F)cc2c(=O)n1-c1ccccc1
- Potency [2]: 15.1 µM (active)
- Potency [3]: 12 µM (active)
- Z-AUC [14]: 0.252 (inactive)
- Z-AUC [14, 21]: 0.609
- Z-AUC ([14]; measured here: PEO4 Z-AUC): 0.915
- max response [12]: -36.2% (inactive)
- max response [6]: -3.18% (inactive)
- Potency [10]: inactive
- Potency [7]: inactive
- Potency [8]: inactive

Compound: COc1cc2c(cc1O)C1(C)CCC(O)C(C)(C)C1CC2=O (configuration not stated)
- Potency [11]: inactive
- Potency [1]: inactive
- Potency [9]: inactive
- Potency [4]: inactive
- max response [5]: -7.2% (inactive)
- outcome [6]: inactive
- outcome [13]: inactive
- outcome [15]: inactive
- Potency [10]: inactive
- Potency [7]: inactive
- Potency [8]: inactive

Compound: CO[C@H]1C[C@H](O[C@H]2CC[C@]3(C=O)[C@H]4CC[C@]5(C)[C@@H](C6=CC(=O)OC6)CC[C@]5(O)[C@@H]4CC[C@]3(O)C2)O[C@H](C)[C@H]1O
- Potency [1]: 0.126 µM (active)
- Potency [9]: 0.0399 µM (active)
- Potency [4]: 0.0893 µM (active)
- Potency [12]: 0.112 µM (active)
- outcome [15]: inactive [at 17.4 µM]
- Potency [10]: 0.199 µM (active)
- Potency [7]: 0.141 µM (active)
- Potency [8]: 0.141 µM (active)

Compound: CC1=CC2/C=C(\C)CCC(O)C(O)/C=C/C(=O)OC23C(=O)NC(CC(C)C)C3C1C (configuration not stated)
- Potency [1]: inactive
- Potency [9]: 8.93 µM (active)
- max response [12]: -26.9% (inactive)
- outcome [13]: inactive [at 17.4 µM]
- Potency [10]: inactive
- Potency [7]: inactive

Compound: CCOC(=O)Nc1ccc(NCc2c(C)cc(C)cc2C)cc1N
- Potency [2]: 2.13 µM (active)
- Potency [3]: inactive
- Potency [9]: 18.3 µM (active)
- Potency [4]: 9.16 µM (active)
- outcome [12]: inactive
- Potency [16]: inactive
- Potency [7]: inactive
- Potency [8]: inactive

Compound: CC/C=C/C=C/C1(C)OC(OC)=C(C(=O)C2C(C)C(=O)c3cc(OC)c(O)c(O)c3C2(C)O)C1=O (configuration not stated)
- Potency [4]: 7.09 µM (active)
- max response [12]: -16.8% (inactive)
- Potency [10]: inactive
- Potency [7]: inactive

Compound: Cc1[nH]c2ccc(Cl)cc2c1CCN(C)C
- Potency [1]: inactive
- Potency [2]: 3.38 µM (active)
- Potency [3]: inactive
- Potency [9]: inactive
- activity [17]: -4.16%
- activity change, negative = inhibition [18]: -1.82%
- activity [19]: -4.68%
- activity [20]: -3.11%
- max response [12]: -0.626% (inactive)
- max response [6]: 3.8% (inactive)
- outcome [15]: inactive
- Potency [10]: inactive
- Potency [7]: inactive

Compound: O=C1CN=C(c2cccc(Br)c2)c2oc3ccccc3c2N1
- Potency [1]: 14.6 µM (active)
- Potency [2]: inactive
- Potency [3]: 10.7 µM (active)
- Potency [9]: 9.16 µM (active)
- Potency [4]: 6.49 µM (active)
- outcome [12]: inactive
- Potency [16]: inactive
- Potency [10]: inactive
